Results: PubChem BioAssay (NCATS)
Results filed as inconclusive are left out. The source made the active and inactive calls. The call rests on the fitted dose curve; in most records, active means well fitted curve in the direction sought with a large enough effect; inconclusive means small, poorly fitted or top-dose-only effect, or another doubt; inactive means no such curve, though single readings can be large; an effect the other way counts as inactive or inconclusive.

Tests used:
[1] = target: Cytochrome P450 3A7 (Homo sapiens) (UniProt P24462); experiment: Cytochrome P450 family 3 subfamily A member 7 (CYP3A7) small molecule antagonists: luciferase biochemical qHTS assay (AID 1963596); further: on the % scale 0 is the no-effect control and ±100 the full control effect; nearly all actives have a fitted effect of over 40% in size
How it was run: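 In this luminescent screen, enzyme and proluciferin substrate meet test compound for 10 min before NADPH regeneration solution drives a 1 h room-temperature reaction; detection reagent halts turnover and luminescence is read 20 min later.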

[2] = Viability qHTS for spleen associated tyrosine kinase inhibitor (SYKi) naive MV4-11 cells (AID 1963823); further: nearly all actives have a fitted effect of over 40% in size
How it was run: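 Compounds were dispensed acoustically onto plates, MV4-11 cells (SYKi-naive) added at 500 per well, and plates incubated 72 hr at 37 C. CellTiter-Glo was added and luminescence measured after 10 min.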

[3] = Cellular viability qHTS for adrenocortical cancer (ACC) cell line SW-13 (AID 1963989); conditions: SW-13 ACC cells viability, CellTiter-Glo, 48 h; activity (max response): active compounds read low;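 further: cells grown in serum-free medium with ITS supplement; on the % scale 0 is the no-effect control and ±100 the full control effect; nearly all actives have a fitted effect of over 65% in size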
How it was run: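 Compound titrations (up to 46 uM final, in DMSO) were applied to SW-13 cells for 48 h at 37C/5% CO2. Reading used CellTiter-Glo after 20 min at room temperature; fitted curves yielded IC50 and efficacy.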

[4] = Cellular viability qHTS for adrenocortical cancer (ACC) cell line NCI-H295R (AID 1963990);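 further: 0% = DMSO only wells and -100% = full killing with cytotoxic reference compound; nearly all actives have a fitted effect of over 60% in size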
How it was run: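 Readout: CellTiter-Glo luminescence, 20 min RT. Exposure: 48 h, 37C/5% CO2. Cells: NCI-H295R, ITS-DMEM serum-free. Range: up to 46 uM. Analysis: 4PL fit, IC50 plus efficacy.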

[5] = Viability qHTS for spleen associated tyrosine kinase inhibitor (SYKi) drug resistant MV4-11 cells (AID 1963824); further: nearly all actives have a fitted effect of over 35% in size
How it was run: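 SYK-inhibitor-resistant MV4-11 AML cells were seeded at 500 per well onto compound and cultured 72 hours (37 °C, 5% CO2). CellTiter-Glo was then added, and after 10 min at room temperature, luminescence gave viability.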

Cytochrome P450 3A7 (Homo sapiens), sequence (P24462 whole entry, looked up): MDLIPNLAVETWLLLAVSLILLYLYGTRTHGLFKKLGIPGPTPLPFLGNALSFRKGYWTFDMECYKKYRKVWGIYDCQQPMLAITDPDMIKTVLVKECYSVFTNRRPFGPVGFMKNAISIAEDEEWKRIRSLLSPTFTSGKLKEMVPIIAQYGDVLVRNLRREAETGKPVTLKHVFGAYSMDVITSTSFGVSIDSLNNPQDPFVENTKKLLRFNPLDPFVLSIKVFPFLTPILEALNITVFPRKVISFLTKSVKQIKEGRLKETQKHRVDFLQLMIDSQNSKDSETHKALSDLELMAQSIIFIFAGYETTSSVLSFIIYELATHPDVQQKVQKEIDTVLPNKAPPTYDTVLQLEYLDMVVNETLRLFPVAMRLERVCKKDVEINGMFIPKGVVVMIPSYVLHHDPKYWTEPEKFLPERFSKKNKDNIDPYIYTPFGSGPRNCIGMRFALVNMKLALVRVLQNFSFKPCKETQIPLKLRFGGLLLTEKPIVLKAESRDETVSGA

CC(C)NC[C@@H](O)COc1ccc(CC(N)=O)cc1
inactive: Potency [1] | Potency [2] | activity (max response) [3] 7.4% | Potency [4]

CC(CC(C#N)(c1ccccc1)C(C)C)N(C)C (centres undefined)
inactive: Potency [1] | Potency [2] | activity (max response) [3] 3.72%

CC1CN(c2cc3c(cc2F)c(=O)c(C(=O)O)cn3-c2ccc(F)cc2F)CCN1 (centres undefined)
inactive: activity change, negative = inhibition [1] 17% [at 4.83 µM] | viability (% of control) [2] 91.3% [at 4.97 µM] | activity (max response) [3] -5.86% | activity change, negative = viability loss [4] 1.32% [at 3.81 µM]

COc1cc(OC)nc(O[C@H](C(=O)O)C(OC)(c2ccccc2)c2ccccc2)n1
inactive: Potency [1] | Potency [2] | activity (max response) [3] 12.1% | Potency [4]

NS(=O)(=O)c1cc(C(=O)O)cc(N2CCCC2)c1Oc1ccccc1
inactive: Potency [1] | Potency [2] | activity (max response) [3] -0.899% | Potency [4]

CCOC(=O)c1ccc(NC(=O)CN2CCCCC2)cc1
inactive: Potency [1] | Potency [2] | activity (max response) [3] -5.52% | Potency [4]

CC1(c2nc3c(C(N)=O)cccc3[nH]2)CCCN1 (centres undefined)
inactive: Potency [1] | Potency [5]
